# Laboratory results taken from PubChem BioAssay.
# Where “and” joins values, the source holds several entries; their conditions need not be identical. Equal entries are not always repeated. Where a structure was tested more than once in an assay, its records may differ in their call. Calls of active or inactive are those of the source. Unless noted, how the calls were made is not given here.
# Tests used:
# [1] = test system: Wnt5a (protein binding on small-molecule microarray); experiment: small molecules binding Wnt5a protein – biophysical, small-molecule microarray, 635/667 nm fluorescence, primary screen (AID 1142); conditions: 635 nm fluorescence, higher = more signal;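 further: fluorescence read at 667 nm with signal to noise per printed feature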
# [2] = ATP-based viability of Huh7 replicon cells – cell-based, CellTiter-Glo luminescence, basal, 48 h, cytotoxicity control for HCV replication inhibitor project, primary screen (AID 1143); conditions: higher = more signal, called active from +8 up or from −8 down;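 further: Huh7 hepatoma cells carrying a hepatitis C replication reporter with no stimulus; test concentration not given here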
# [3] = Pseudomonas biofilm growth suppression – PAO1 strain, BacTiter-Glo luminescence, LB-PBS, primary screen (AID 1144); conditions: P. aeruginosa PAO1 biofilm, 12 h, higher = more signal
# [4] = basal CRE-LacZ reporter activity in PC12 – cell-based, unstimulated, primary screen (AID 1145); conditions: no forskolin, luminescence, 4.5 h, higher = more signal, called active from +8 up or from −8 down
# [5] = forskolin-driven CRE-LacZ activity in PC12 – cell-based, CRE-LacZ reporter, forskolin-stimulated, primary screen (AID 1146); conditions: luminescence, 4.5 h, higher = more signal, called active from +8 up or from −8 down;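 further: PC12 cells with 6xCRE LacZ reporter stimulated by forskolin 10 µM; beta-galactosidase reporter signal reflecting CREB driven transcription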
# [6] = biological target: Streptavidin (Streptomyces avidinii) (UniProt P22629); experiment: compounds binding control protein streptavidin – biophysical, small-molecule microarray, 635/667 nm fluorescence, artefact control for SMM compound annotation, primary screen (AID 1147); conditions: higher = more signal;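 further: signal reflects streptavidin binding to arrayed compounds as a control protein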
# [7] = probe aInhba binding on compound microarray – biochemical, small-molecule microarray, 635/667 nm fluorescence, primary screen (AID 1148); conditions: higher = more signal;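 further: score merges 667nm spot fluorescence with signal-to-noise for antibody binding to printed compounds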
# Torsin-1A (Homo sapiens) [8] = biological target: Torsin-1A (Homo sapiens) (UniProt O14656); experiment: TOR1A wild-type binding on microarray – cell lysate, small-molecule microarray, lysate, 635/667 nm, primary screen (AID 1149); conditions: COS7 hTOR1A-WT lysate, 635 nm fluorescence, higher = more signal
# Torsin-1A (Homo sapiens) [9] = biological target: Torsin-1A (Homo sapiens) (UniProt O14656); experiment: torsin A mutant lysate binding on microarrays – cell lysate, small-molecule microarray, COS7 lysate, 635/667 nm fluorescence, primary screen (AID 1150); conditions: COS7 hTOR1A mutant lysate, 635 nm fluorescence, higher = more signal;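 further: score pools 667 nm emission and signal to noise measuring lysate protein binding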
# [10] = test system: Sonic hedgehog protein (Shh); experiment: Sonic hedgehog microarray binding compounds – biochemical, small-molecule microarray, 635/667 nm fluorescence, primary screen (AID 1151); conditions: 635 nm fluorescence, higher = more signal;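 further: Shh protein binding to compounds spotted on small-molecule microarray slides; score combines spot fluorescence intensity with signal-to-noise across triplicate slides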
# [11] = optical density shifts of acrAB sulA E. coli – strain DRC41, OD650, 48 h, E. coli filamentation inducer project, primary screen (AID 1152); conditions: higher = more signal, called active from +8 up or from −8 down;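 further: E. coli MC1000 strain DRC41 lacking acrAB efflux pump and sulA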
# [12] = probe aLefty1 binding on compound microarray – biochemical, small-molecule microarray, 635/667 nm fluorescence, primary screen (AID 1153); conditions: higher = more signal;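 further: score merges spot fluorescence with signal-to-noise ratio from the scanned slide images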
# [13] = plasmodial surface anion channel blockers, osmotic lysis – cell-based, P. falciparum Indochina, OD700, 1 h, primary screen (AID 1154); conditions: P. falciparum Indochina infected RBC osmotic lysis, higher = more signal, called active from +8 up or from −8 down
# [14] = plasmodial surface anion channel blockers, osmotic lysis – cell-based, P. falciparum Indochina, OD700, 2 h, primary screen (AID 1155);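 further: lysis reports solute entry through the parasite surface anion channel PSAC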; conditions: P. falciparum Indochina infected erythrocytes, higher = more signal, called active from +8 up or from −8 down
# [15] = changes in parasitized red cell lysis, either direction – P. falciparum Indochina, OD700, 3 h, PSAC antagonist project, primary screen (AID 1156); conditions: P. falciparum-infected erythrocytes, osmotic lysis, higher = more signal, called active from +8 up or from −8 down
# [16] = plasmodial surface anion channel blockers, osmotic lysis – cell-based, P. falciparum Indochina, OD700, 18 h, primary screen (AID 1157); conditions: P. falciparum Indochina infected erythrocytes, osmotic lysis OD700, 18 h; higher = more signal, called active from +8 up or from −8 down
# [17] = S6 kinase pathway phospho-S6 level changes – cell-based, A549, cytoblot, luminescence, serum-stimulated, primary screen (AID 1158); conditions: 5 h, higher = more signal;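 further: serum-stimulated A549 lung adenocarcinoma cells; signal is phosphorylated S6 detected by cytoblot immunostaining with HRP secondary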
# [18] = biological target: NADPH oxidase 2 (Homo sapiens) (UniProt P04839); experiment: compounds shifting NOX2 Amplex Red fluorescence – cell-based, HEK293-NOX2, PMA-stimulated, NOX inhibitor project, primary screen (AID 1159); conditions: 45 min, higher = more signal, called active from +8 up or from −8 down; further: test concentration not given here
# [19] = biological target: NADPH oxidase 4 (Homo sapiens) (UniProt Q9NPH5); experiment: compounds shifting NOX4 Amplex Red fluorescence – cell-based, HEK293-NOX4, tetracycline-induced, NOX inhibitor project, primary screen (AID 1160); conditions: HEK293-NOX4, Amplex Red H2O2 fluorescence, 45 min; higher = more signal, called active from +8 up or from −8 down
# [20] = biological target: NADPH oxidase 5 (Homo sapiens) (UniProt Q96PH1); experiment: compounds shifting NOX5 Amplex Red fluorescence – cell-based, HEK293-NOX5, NOX inhibitor project, primary screen (AID 1161); conditions: HEK293-NOX5, ionomycin, 45 min, higher = more signal
# Chain of NADPH oxidase 5 (Homo sapiens) (Q96PH1 whole entry, looked up): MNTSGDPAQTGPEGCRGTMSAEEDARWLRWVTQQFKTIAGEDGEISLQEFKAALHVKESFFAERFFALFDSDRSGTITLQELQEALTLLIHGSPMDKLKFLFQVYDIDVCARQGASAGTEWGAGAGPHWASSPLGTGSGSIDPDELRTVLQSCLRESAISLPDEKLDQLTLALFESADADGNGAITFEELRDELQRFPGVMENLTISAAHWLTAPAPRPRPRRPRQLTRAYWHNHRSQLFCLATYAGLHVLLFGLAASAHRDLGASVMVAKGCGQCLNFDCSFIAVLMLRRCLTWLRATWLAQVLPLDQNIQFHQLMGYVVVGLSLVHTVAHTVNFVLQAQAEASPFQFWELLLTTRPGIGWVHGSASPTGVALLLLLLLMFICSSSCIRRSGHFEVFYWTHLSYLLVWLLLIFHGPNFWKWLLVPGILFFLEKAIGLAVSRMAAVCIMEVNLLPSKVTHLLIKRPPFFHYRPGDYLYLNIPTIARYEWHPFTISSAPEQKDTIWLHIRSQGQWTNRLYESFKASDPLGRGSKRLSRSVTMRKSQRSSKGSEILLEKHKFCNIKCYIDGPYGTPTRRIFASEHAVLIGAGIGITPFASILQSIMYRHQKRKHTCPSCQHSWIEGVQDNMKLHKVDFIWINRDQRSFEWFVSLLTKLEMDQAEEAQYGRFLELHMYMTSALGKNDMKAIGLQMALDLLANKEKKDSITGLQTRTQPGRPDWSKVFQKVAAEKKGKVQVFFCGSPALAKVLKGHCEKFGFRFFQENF
# Chain of Torsin-1A (Homo sapiens) (O14656 whole entry, looked up): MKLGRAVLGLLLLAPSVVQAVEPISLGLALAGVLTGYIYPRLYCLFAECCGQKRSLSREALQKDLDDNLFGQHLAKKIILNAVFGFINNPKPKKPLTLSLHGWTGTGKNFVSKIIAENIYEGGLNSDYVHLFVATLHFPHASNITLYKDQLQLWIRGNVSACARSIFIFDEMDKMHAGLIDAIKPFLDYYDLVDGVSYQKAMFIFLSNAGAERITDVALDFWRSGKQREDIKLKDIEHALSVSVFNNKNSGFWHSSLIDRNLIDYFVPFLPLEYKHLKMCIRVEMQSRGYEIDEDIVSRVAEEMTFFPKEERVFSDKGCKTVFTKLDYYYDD
# Chain of NADPH oxidase 4 (Homo sapiens) (Q9NPH5 whole entry, looked up): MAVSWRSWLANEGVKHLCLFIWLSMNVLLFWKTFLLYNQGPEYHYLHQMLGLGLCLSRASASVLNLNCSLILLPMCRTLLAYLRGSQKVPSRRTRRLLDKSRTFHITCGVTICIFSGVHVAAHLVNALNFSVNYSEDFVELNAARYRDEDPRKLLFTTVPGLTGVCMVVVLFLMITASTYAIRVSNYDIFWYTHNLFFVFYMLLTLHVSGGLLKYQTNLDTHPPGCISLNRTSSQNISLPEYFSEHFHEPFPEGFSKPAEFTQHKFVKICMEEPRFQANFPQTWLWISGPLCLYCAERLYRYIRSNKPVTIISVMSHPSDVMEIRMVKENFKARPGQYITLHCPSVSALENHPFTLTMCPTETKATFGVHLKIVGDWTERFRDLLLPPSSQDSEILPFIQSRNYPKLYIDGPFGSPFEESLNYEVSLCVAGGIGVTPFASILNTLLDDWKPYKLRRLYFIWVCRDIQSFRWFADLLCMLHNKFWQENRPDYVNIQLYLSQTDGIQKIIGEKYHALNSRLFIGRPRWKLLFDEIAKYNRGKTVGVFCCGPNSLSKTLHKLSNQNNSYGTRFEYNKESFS
# Chain of NADPH oxidase 2 (Homo sapiens) (P04839 whole entry, looked up): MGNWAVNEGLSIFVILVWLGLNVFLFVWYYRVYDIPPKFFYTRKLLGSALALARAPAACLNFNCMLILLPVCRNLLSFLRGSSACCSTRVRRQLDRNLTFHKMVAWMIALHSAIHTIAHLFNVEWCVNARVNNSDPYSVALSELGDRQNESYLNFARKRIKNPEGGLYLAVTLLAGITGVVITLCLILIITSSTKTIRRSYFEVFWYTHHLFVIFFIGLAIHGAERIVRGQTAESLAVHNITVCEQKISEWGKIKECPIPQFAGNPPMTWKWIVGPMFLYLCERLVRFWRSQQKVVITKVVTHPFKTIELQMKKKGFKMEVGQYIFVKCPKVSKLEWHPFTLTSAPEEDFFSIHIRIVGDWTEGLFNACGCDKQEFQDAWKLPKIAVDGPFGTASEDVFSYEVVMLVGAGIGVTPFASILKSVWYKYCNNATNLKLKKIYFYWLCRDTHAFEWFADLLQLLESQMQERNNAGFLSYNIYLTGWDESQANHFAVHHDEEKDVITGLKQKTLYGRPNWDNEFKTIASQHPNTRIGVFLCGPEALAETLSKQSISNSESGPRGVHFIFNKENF
# Chain of Streptavidin (Streptomyces avidinii) (P22629 whole entry, looked up): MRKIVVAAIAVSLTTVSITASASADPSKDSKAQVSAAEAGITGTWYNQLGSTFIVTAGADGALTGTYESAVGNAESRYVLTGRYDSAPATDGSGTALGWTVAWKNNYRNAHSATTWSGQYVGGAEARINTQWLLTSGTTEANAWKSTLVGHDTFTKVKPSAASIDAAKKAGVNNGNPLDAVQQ
SMILES,composite z-score [1],z-score [2],z-score [3],z-score [4],z-score [5],composite z-score [6],composite z-score [7],composite z-score (Torsin-1A (Homo sapiens) [8]),composite z-score (Torsin-1A (Homo sapiens) [9]),composite z-score [10],z-score [11],composite z-score [12],z-score [13],z-score [14],z-score [15],z-score [16],z-score [17],z-score [18],z-score [19],z-score [20]
O=C1NC(=O)C2C1C=CC(C(O)c1ccc([N+](=O)[O-])cc1)N2Nc1ccc(Cl)cc1Cl (stereo not given),0.283 and 0.0563,-0.311 (inactive) and -0.861 (inactive),-1.48 (inactive) and -2.27 (inactive),0.812 (inactive) and 0.443 (inactive),0.479 (inactive) and -0.492 (inactive),0.404 and 0.519,0.0301 and 0.175,0.339 and 1.2,0.703 and 1.22,-0.274 and -0.13,0.302 (inactive) and 1.01 (inactive),0.134 and 0.623,9.67 (active) and 3.11 (inactive),0.913 (inactive) and 0.168 (inactive),0.538 (inactive) and -0.138 (inactive),-0.988 (inactive) and -1.28 (inactive),0.474 and 0.7,0.313 (inactive) and 0.609 (inactive),-5.29 (inactive) and -4.55 (inactive),-1.98 and -1.75
CCCNC(=O)OC[C@H]1O[C@H](CCON=C(C)CCC(=O)OC[C@H]2O[C@H](C#Cc3ccccc3)C=C[C@@H]2Oc2ccc(C)cc2)C=C[C@@H]1Oc1ccc(OC)cc1,-0.284,-0.538 (inactive),-0.145 (inactive),-0.729 (inactive),0.872 (inactive),1.07,-0.103,-0.474,-0.352,0.0277,0.181 (inactive),-0.0917,0.77 (inactive),0.329 (inactive),-0.107 (inactive),0.097 (inactive),-0.591,0.333 (inactive),0.854 (inactive),-0.746
C=CC[C@@H](O)c1ccc(O)c(F)c1,-0.54 and -0.38,0.504 (inactive) and -1.51 (inactive),-0.222 (inactive),-0.403 (inactive) and 0.0632 (inactive),0.347 (inactive) and -1.46 (inactive),-1.6 and -1.65,-0.327 and -0.157,-1.73 and -0.874,0.565 and -0.383,-0.97 and 0.89,-0.024 (inactive) and 1.7 (inactive),-0.216 and -0.0449,0.92 (inactive) and -0.126 (inactive),0.574 (inactive) and -1.54 (inactive),-0.0619 (inactive) and -1.38 (inactive),0.476 (inactive) and -2.12 (inactive),0.0996 and 0.266,-0.896 (inactive) and -0.237 (inactive),-1.46 (inactive) and 0.42 (inactive),-0.436 and 0.271
CC(C)[Si]1(C(C)C)OCc2cc(CCCc3cc4c(c(CCc5ccccc5)n3)[Si](C(C)C)(C(C)C)OC4)nc(CCc3ccccc3)c21,0.0898 and 0.0154,-0.871 (inactive) and 0.114 (inactive),0.0644 (inactive),0.731 (inactive) and 0.469 (inactive),-0.315 (inactive) and 0.352 (inactive),-0.59 and 0.473,-0.0791 and 0.0442,-0.473 and 0.21,0.0547 and 0.39,0.405 and 0.595,2.34 (inactive) and -0.836 (inactive),-0.147 and -0.192,1.1 (inactive) and 0.221 (inactive),-0.712 (inactive) and -0.436 (inactive),-1.01 (inactive) and -0.355 (inactive),-0.788 (inactive) and -0.406 (inactive),0.0671 and -0.999,1.5 (inactive) and 0.412 (inactive),0.0233 (inactive) and 0.608 (inactive),-2.98 and -0.0908
C=CCN(C(=O)C1N(CCCCCCO)C(=O)C2C(C(=O)O)C3C=CC21O3)c1ccc(OC)cc1 (stereo not given),1.04 and -0.561,0.191 (inactive) and 0.252 (inactive),1.51 (inactive),0.0564 (inactive) and 0.724 (inactive),-0.933 (inactive) and -0.173 (inactive),-0.825 and -0.728,-0.0791 and -0.0279,-3.03 and -2.03,-1.75 and -1.28,-1.27 and -1.42,2.17 (inactive) and 0.932 (inactive),0.153 and 0.659,0.12 (inactive) and -0.718 (inactive),-1.31 (inactive) and 0.0039 (inactive),-0.398 (inactive) and -0.196 (inactive),-1.43 (inactive) and -0.157 (inactive),0.441 and -0.173,0.846 (inactive) and 0.381 (inactive),-0.0568 (inactive) and -0.682 (inactive),1.3 and 0.105
C[C@@]1([C@@H](NC(=O)Cc2ccccc2)c2ccc(-c3ccccc3)cc2)C[C@H]1C1CCCCC1,1.42 and 1.03 and 0.799,-4.75 (inactive) and -1.29 (inactive) and -1.07 (inactive),-0.411 (inactive) and -0.255 (inactive) and 0.378 (inactive),-0.957 (inactive) and -0.185 (inactive) and -0.375 (inactive),-1.27 (inactive) and 0.614 (inactive) and 0.79 (inactive),2.11 and 0.863 and -0.261,0.846 and 1.64 and -0.328,0.0326 and 1.34 and 0.296,0.621 and 0.522 and 0.821,-1.33 and -0.836 and -0.607,-1.01 (inactive) and -1.14 (inactive) and -2.63 (inactive),1.31 and 1.96 and -0.533,2.55 (inactive) and 0.584 (inactive) and 10.1 (active),-0.208 (inactive) and 0.325 (inactive) and 1.68 (inactive),1.01 (inactive) and 1.19 (inactive) and 0.922 (inactive),-1.51 (inactive) and 0.741 (inactive) and 0.644 (inactive),1.28 and -0.396 and -0.729,-4.2 (inactive) and -0.505 (inactive) and -1.36 (inactive),-5.91 (inactive) and -3.11 (inactive) and -1.7 (inactive),-3.09 and 0.173 and 0.832
